Measurements reported in PubChem BioAssay AID1159580 (chemical genetic matrix, 2015).
Several values for one entry are separate records, joined by “and”; a condition that tells them apart may be missing. Equal values may be shown once. The campaign covered roughly 5,500 compounds. About 2,000 (36%) were called active. Another 18% or so got no clear call; they are omitted. Cut-off read from the data, not from the text of the source: active = normalized growth mostly below about 0.91 (no sharp cut-off); inconclusive = no clear call, values can overlap the other calls; inactive = mostly above about 0.92. This is one part of the list.

Assay: chemical genetic growth profiling, strain panel (AID 1159580);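 note: tested at 20 µM; growth read once vehicle control cultures reached saturation at 30 °C; 1 = growth at the plate median or of vehicle wells; lower values mean less growth of the strain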
Conditions: S. cerevisiae deletion strains, growth OD

Measured: normalized growth

CCOC(=O)C(Cc1ccc(O)cc1)NC(C)=O (stereo unspecified)
inactive: locus YAL013W, strain DEP1, active compounds read low 0.99 | locus YAL021C, strain ccr4, active compounds read low 1.01 | locus YAL026C, strain drs2, active compounds read low 1.01 | locus YAL030W, strain snc1, active compounds read low 1 | locus YBL061C, strain skt5, active compounds read low 1.02 | locus YBR009C, strain hhf1, active compounds read low 0.974 | locus YBR021W, strain FUR4, active compounds read low 1.01 | locus YBR023C, strain chs3, active compounds read low 1.01 | locus YBR171W, strain sec66, active compounds read low 1.01 | locus YBR229C, strain ROT2, active compounds read low 1.01 | locus YBR231C, strain swc5, active compounds read low 1 | locus YBR279W, strain paf1, active compounds read low 1 | locus YCL011C, strain gbp2, active compounds read low 1 | locus YCL016C, strain dcc1, active compounds read low 1 | locus YCL029C, strain bik1, active compounds read low 0.999 | locus YCL069W, strain vba3, active compounds read low 0.989 | locus YCR088W, strain abp1, active compounds read low 1.01 | locus YDL005C, strain med2, active compounds read low 1.02 | locus YDL035C, strain GPR1, active compounds read low 1.02 | locus YDL040C, strain nat1, active compounds read low 1.01 | locus YDL074C, strain BRE1, active compounds read low 1.02 | locus YDL101C, strain DUN1, active compounds read low 1.02 | locus YDL134C, strain PPH21, active compounds read low 1 | locus YDL185W, strain tfp1, active compounds read low 0.993 | locus YDL192W, strain arf1, active compounds read low 0.996 | locus YDR001C, strain nth1, active compounds read low 1.01 | locus YDR069C, strain doa4, active compounds read low 0.998 | locus YDR101C, strain arx1, active compounds read low 0.996 | locus YDR137W, strain rgp1, active compounds read low 1.02 | locus YDR150W, strain NUM1, active compounds read low 1.01 | locus YDR159W, strain sac3, active compounds read low 0.985 | locus YDR162C, strain NBP2, active compounds read low 1.02 | locus YDR195W, strain ref2 1.01 | locus YDR297W, strain sur2, active compounds read low 1 | locus YDR318W, strain mcm21, active compounds read low 1.01 | locus YDR334W, strain swr1, active compounds read low 0.997 | locus YDR335W, strain msn5, active compounds read low 1.01 | locus YDR388W, active compounds read low 1.01 | locus YDR392W, strain spt3, active compounds read low 1.03 | locus YDR502C, strain sam2, active compounds read low 0.992 | locus YEL003W, strain gim4, active compounds read low 1.01 | locus YEL037C, strain rad23, active compounds read low 1 | locus YEL061C, strain CIN8 (second series), active compounds read low 0.998 | locus YEL061C, strain CIN8, active compounds read low 1.01 | locus YER015W, strain faa2, active compounds read low 1 | locus YER016W, strain bim1, active compounds read low 1.03 | locus YER110C, active compounds read low 1.01 | locus YER111C, strain swi4, active compounds read low 1.02 | locus YER155C, strain BEM2 (second series), active compounds read low 1.04 | locus YER155C, strain BEM2, active compounds read low 1 | locus YER167W, strain BCK2, active compounds read low 1.02 | locus YFR010W, strain ubp6, active compounds read low 0.987 | locus YGL078C, strain dbp3, active compounds read low 0.993 | locus YGL086W, strain mad1, active compounds read low 1 | locus YGL167C, strain pmr1, active compounds read low 1.01 | locus YGL173C, strain kem1, active compounds read low 1.01 | locus YGL227W, strain vid30, active compounds read low 1 | locus YGL240W, strain doc1, active compounds read low 1.03 | locus YGL248W, strain PDE1, active compounds read low 1.01 | locus YGL253W, strain hxk2, active compounds read low 1 | locus YGR078C, strain PAC10, active compounds read low 1.02 | locus YGR135W, strain pre9, active compounds read low 0.989 | locus YGR229C, strain SMI1, active compounds read low 1.03 | locus YGR252W, strain gcn5, active compounds read low 0.961 | locus YHR013C, strain ard1, active compounds read low 1.03 | locus YHR027C, strain rpn1, active compounds read low 1.01 | locus YHR030C, strain SLT2, active compounds read low 1.02 and 0.974 | locus YHR079C, strain IRE1 (second series), active compounds read low 1.01 | locus YHR079C, strain IRE1, active compounds read low 0.984 | locus YHR094C, strain hxt1, active compounds read low 1.01 | locus YHR129C, strain ARP1, active compounds read low 1.01 | locus YHR142W, strain chs7, active compounds read low 1.01 | locus YHR200W, strain rpn10, active compounds read low 1.01 | locus YIL066C, strain RNR3, active compounds read low 1.01 | locus YIL073C, strain SPO22, active compounds read low 1 | locus YIL125W, strain kgd1, active compounds read low 1 | locus YIR030C, strain dcg1, active compounds read low 0.997 | locus YJL092W, strain hpr5, active compounds read low 1 | locus YJL095W, strain BCK1 (second series), active compounds read low 1.03 | locus YJL095W, strain BCK1, active compounds read low 1.04 and 0.965 | locus YJL115W, strain asf1, active compounds read low 0.999 | locus YJL129C, strain trk1, active compounds read low 1.02 | locus YJL134W, strain LCB3, active compounds read low 1.02 | locus YJL154C, strain vps35, active compounds read low 1.01 | locus YJL164C, strain tpk1, active compounds read low 1 | locus YJL166W, strain qcr8, active compounds read low 0.995 | locus YJL168C, strain set2, active compounds read low 1.01 | locus YJL187C, strain SWE1 (second series), active compounds read low 1.02 | locus YJL187C, strain SWE1, active compounds read low 1.01 | locus YJR043C, strain POL32, active compounds read low 1.02 | locus YJR066W, strain TOR1, active compounds read low 0.887
